Among the data in PubChem BioAssay AID488969 (Vanderbilt High Throughput Screening Facility, 2010) are z-score values, retold here.

Over roughly 110,000 compounds, “z-score” has its median near -0.1; the highest 2% begin near 2. For the sample, the highest values were picked, then their nearest neighbours and some compounds at random. Activity calls are given as the source filed them.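 Rule for the calls: active = z-score in the third read window above 3 or below -3; inactive = the rest.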

The target in the assay is Metabotropic glutamate receptor 8 (Rattus norvegicus) (UniProt P70579). Briefly: rat mGluR8 modulators via GIRK flux, primary screen, cell-based, thallium flux, HTS (AID 488969). The conditions noted are these: HEK293 rat mGluR8, GIRK (G protein-gated inwardly rectifying potassium channel) thallium flux, FluoZin2; at 10 µM; stronger effect = higher value; submaximal glutamate (EC20) added with thallium.
Metabotropic glutamate receptor 8 (Rattus norvegicus), sequence (P70579 whole entry, looked up): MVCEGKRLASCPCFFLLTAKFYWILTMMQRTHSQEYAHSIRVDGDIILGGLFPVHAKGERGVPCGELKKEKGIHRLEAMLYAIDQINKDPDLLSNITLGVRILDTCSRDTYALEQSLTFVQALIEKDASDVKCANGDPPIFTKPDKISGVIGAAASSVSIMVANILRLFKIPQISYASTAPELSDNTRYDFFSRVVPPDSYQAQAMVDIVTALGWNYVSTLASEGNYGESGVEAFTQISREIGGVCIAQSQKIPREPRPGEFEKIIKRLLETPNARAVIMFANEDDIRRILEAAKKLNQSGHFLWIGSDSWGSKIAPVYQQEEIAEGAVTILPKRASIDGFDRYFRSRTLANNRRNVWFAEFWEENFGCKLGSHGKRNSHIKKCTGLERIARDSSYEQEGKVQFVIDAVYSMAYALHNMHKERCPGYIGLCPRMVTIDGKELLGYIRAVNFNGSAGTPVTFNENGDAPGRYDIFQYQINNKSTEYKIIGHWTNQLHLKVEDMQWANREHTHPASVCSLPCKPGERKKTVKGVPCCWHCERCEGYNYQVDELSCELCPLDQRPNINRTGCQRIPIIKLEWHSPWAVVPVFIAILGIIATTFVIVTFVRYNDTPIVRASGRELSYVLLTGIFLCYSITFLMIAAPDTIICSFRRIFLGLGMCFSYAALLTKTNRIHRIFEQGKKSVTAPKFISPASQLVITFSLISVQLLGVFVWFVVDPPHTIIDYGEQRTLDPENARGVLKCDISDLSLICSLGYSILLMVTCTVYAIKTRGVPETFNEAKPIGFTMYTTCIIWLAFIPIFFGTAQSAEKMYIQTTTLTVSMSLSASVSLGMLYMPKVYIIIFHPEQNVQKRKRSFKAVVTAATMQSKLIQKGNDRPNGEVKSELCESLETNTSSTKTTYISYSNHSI
Regarding `FC(F)(F)C1=CC(c2ccccc2)=NCCN1`, the z-score was -0.25.
Take `Cc1cc(C(=O)COC(=O)Cc2n[nH]c(=O)c3ccccc23)c(C)n1-c1cccc(C(F)(F)F)c1`: the z-score worked out at -1.01.
The same measure for `CC1CCN(C(=O)CSc2nnc(CNC(=O)c3ccco3)o2)CC1`: 2.28.
Consider `Cc1ccc(C2CC2C(=O)NNC(=S)Nc2cccc(C)c2)cc1` (stereo not given), for which the z-score is 3.29 (active).
The figure for `Cc1ccsc1/C=N/n1c(-c2ccccn2)n[nH]c1=S` is -0.121; for `COC(=O)Nc1c(-c2ccccc2)nc2ccccn12` it is -0.126.
Take `Cc1nc(SCC(=O)Nc2cc(C)on2)c2c3c(sc2n1)CCCC3`: the z-score was 2.03.
Molecule `COCCNC(=O)c1cnn2c1NC(c1ccco1)CC2C(F)(F)F` (stereo not given) showed a z-score of 0.0267.
The same measure for `O=c1c2ccc(Cl)cc2nc(-c2cccc(C(F)(F)F)c2)n1O`: 10.9 (active).
The same measure for `S=C(NCc1ccco1)Nc1cc(Cl)c(Cl)cc1Cl`: 0.256.
On to `CN(C)CCNc1oc(COc2ccc(Cl)cc2)nc1C#N`, for which the z-score worked out at 1.5.
For the molecule `COc1ccc(Cl)cc1C(=O)CSc1nnnn1C1CCCC1`, the z-score was 7.32 (active).
On to `Cc1snc(SCC(=O)N/N=C(\N)COc2ccc(F)cc2)c1C#N`, for which the z-score was determined as 0.165.
Molecule `COc1ccc(S(=O)(=O)N2CCN(C3Cc4ccccc4C3)CC2)cc1` came in with a z-score of -0.439.
The same measure for `COc1ccccc1C(=O)Nc1ccc(C)cc1C(=O)c1ccccc1`: -0.242; for `O=C(NCc1ccc(F)cc1)C1CCN(C(=O)NCc2ccccc2)CC1`: 0.336.
Molecule `Cc1cc(NC(=O)CSc2nc(CC(C)(C)C)nc3c2c(=O)n(C)c(=O)n3C)no1` showed a z-score of -0.0135.
The molecule `CN(C)CCCN1C(=O)CSC1c1ccccc1` (stereo not given) showed a z-score of -0.244.
For the molecule `COC(=O)C(NC(=O)c1ccco1)(Nc1cc(C)ccn1)C(F)(F)F` (stereo not given), the z-score was 0.329.
`COc1ccc(OCC(=O)NC(=S)Nc2ccc(N3CCOCC3)c(Cl)c2)cc1` gave a z-score of 2.19.
The molecule `O=C1c2ccccc2C(=O)N1CNc1ccccc1` returned a z-score of 0.141.
The figure for `CCc1ccc(NC(=O)N(CCCOC(C)C)C2CCN(C(C)=O)CC2)cc1` is 0.807.
`COc1ccc(OCC(=O)O/N=C(\N)Cc2ccc(Cl)cc2Cl)cc1` showed a z-score of 0.353.
As for `O=C(CSc1c[nH]c2ccccc12)NCC1CCCO1` (stereo not given), the z-score was -0.0605.
On to `CC(=O)Nc1ccc(Oc2cc(C#N)c(C#N)cc2N2CCCCCC2)cc1`, for which the z-score was 1.3.
Regarding `Cc1ccc2nc(NC(=O)c3ccc4ncsc4c3)sc2c1`, the z-score was 0.195.
`O=c1[nH]cnc2c1sc1nc(-c3ccccc3)c3c(c12)CCCC3` showed a z-score of 0.204.
`CC1=NN(C(N)=S)C(=O)C1N=Nc1ccccc1C` (stereo not given) had a z-score of 2.97.
The figure for `O=C(CNc1ccccc1)N/N=C/c1ccc2c(c1)OCO2` is -0.247; for `Cc1[nH]n(-c2ccccc2)c(=O)c1/C=N\NC(=O)C1COc2ccccc2O1` (stereo not given) it is -0.0839; for `O=C(CCCCCNc1nc(=S)[nH]c2ccccc12)NCCc1ccccc1` it is 0.302.
For `CC(C)C(=O)Nc1cccc(NC(=S)NC(=O)c2ccc([N+](=O)[O-])cc2)c1`, the z-score came to -0.0455.
For `COc1ccc(NS(=O)(=O)c2ccc(N3CCCC3)c(NC(=S)Nc3cccc(C)c3C)c2)cc1`, the z-score was 0.291.
Consider `CCOc1cc(N2CCOCC2)c(OCC)cc1NC(=O)Cc1cccc2ccccc12`, for which the z-score turned out to be -0.178.
`CC(=O)Nc1nc2ccccc2n1CCN(C)C` showed a z-score of -0.911.
As for `CCC(=O)N1CCN(c2nc3ccccc3s2)CC1`, the z-score is -0.0557.
`CCc1nc(NCCCCCO)c2nnn(Cc3ccccc3F)c2n1`: the z-score was -0.538.
As for `CCOc1ccccc1OCCCCCc1c(C)n[nH]c1C`, the z-score was 3.05 (active).
`COc1cc(C(=S)N2CCC(C(N)=O)CC2)ccc1O`: the z-score amounted to -0.479.
In turn, `COc1ccc(OC)c(/C=N/NC(=O)CC2C(=O)NN=C2C)c1` (stereo not given) displayed a z-score of -0.12.
Molecule `Cc1sc(NC(=S)NC(=O)C(C)(C)C)c(C(N)=O)c1C` came in with a z-score of -0.0974.
In the case of `CC/C(=N\NC(=O)c1csc(C)c1C)c1cccs1`, the z-score was 1.32.
Consider `CCN1C(=O)/C(=C\c2ccc3c(c2)OCO3)C(C(=O)OC)=C1C`, for which the z-score is -0.35.
Molecule `Cc1cc(C(=O)NC(C)c2ccncc2)cs1` (stereo not given) returned a z-score of 2.05.
`c1ccc(-c2ccccc2-c2nc(-c3ccncc3)no2)cc1` gave a z-score of -0.475.
`Oc1csc(Cc2nc(-c3ccc4ccccc4c3)cs2)n1` yielded a z-score of -0.78.
With `CC(=O)C(C)Oc1ccc2c3c(c(=O)oc2c1C)CCCC3` (stereo not given), the z-score was -1.13.
In turn, `CN1CC(=O)N(CC(=O)NCc2ccc3c(c2)OCO3)C1=O` gave a z-score of -0.14.
`O=C1CC(c2ccncc2)c2cc3c(cc2N1)OCCO3` (stereo not given): the z-score was 7.59 (active).
On to `O=C(/C=C/c1ccccc1)NC(NC(=S)Nc1cc(Cl)ccc1Cl)C(Cl)(Cl)Cl` (stereo not given), for which the z-score is 5.83 (active).
For the molecule `CC(=O)/C=C\c1cn(-c2ncc(C(F)(F)F)cc2Cl)c2ccccc12`, the z-score came to -0.119.
Turning to `COC(=O)c1cc(C#N)c(N(C)Cc2ccccc2)nc1C`, the z-score is -0.154.
As for `C=CCCCCCCCCc1nc(=S)[nH][nH]1`, the z-score was 9.76 (active).
In turn, `CCN(CC)CCCNC(=O)c1ccc(Cl)c(S(=O)(=O)Nc2ccccc2OC)c1` displayed a z-score of -0.0127.
With `COCCn1c(CN(Cc2ccccc2)Cc2ccccc2)nc2c1c(=O)n(C)c(=O)n2C`, the z-score was 3.37 (active).
In the case of `O=C(Cc1cccs1)NCc1cccnc1`, the z-score was 0.742.
The same measure for `O=C(NC(Nc1nc2ccc([N+](=O)[O-])cc2s1)(C(F)(F)F)C(F)(F)F)c1ccccc1`: 6.52 (active); for `CC1CCc2c(sc(NC(=O)CN3CCN(C(=O)c4ccco4)CC3)c2C#N)C1` (stereo not given): 0.101; for `C=CCNC(=S)NNC(=O)c1ccc(OCCCC)cc1`: -0.162.
As to `COc1ccc(C(=O)CSc2ccc(-c3ccco3)nn2)cc1`, the z-score worked out at 0.654.
The same measure for `CC1CCc2c(sc(N)c2C(=O)OC(C)C)C1` (stereo not given): 0.201; for `O=C(CC(=O)c1cc(Cl)ccc1O)c1ccccc1`: 3.32 (active).
As to `C/C(=N\NC(=O)c1ccc(Cl)cc1)c1ccc(Br)s1`, the z-score was 8.88 (active).
`N#Cc1cc2c(nc1SCc1ccccc1)CCC2`: the z-score is 0.359.
The same measure for `CCC(c1nnnn1Cc1ccc(OC)cc1)N(CCCO)Cc1cc2cc3c(cc2[nH]c1=O)OCO3` (stereo not given): 5.57 (active); for `O=C(NC1CS(=O)(=O)CC1NCc1ccccc1)c1ccccc1` (stereo not given): 0.00939; for `Cc1nn(C)cc1C1Nc2ccccc2C(=O)N1O` (stereo not given): -0.121.
With `Cc1c(N2C(=O)CS/C2=N\N=C\c2ccc(Cl)cc2)c(=O)n(-c2ccccc2)n1C`, the z-score was -0.118.
With `O=C(N/N=C/c1ccc([N+](=O)[O-])s1)c1cccc(Br)c1`, the z-score is 6.96 (active).
`CC1CCCN(c2nc3ccccc3nc2C(C#N)S(=O)(=O)c2cccs2)C1` (stereo not given) returned a z-score of -1.84.
`CN(C)S(=O)(=O)N1CCN(C(=O)N2CCCCCC2)CC1` returned a z-score of -0.197.
As for `CCOC(=O)C1CCN(C(=O)CN(c2ccc(OC)cc2)S(=O)(=O)c2c(C)nn(C)c2C)CC1`, the z-score came out at -0.304.
With `CC(C)(C)S(=O)(=O)c1nc2ccccc2s1`, the z-score was found to be 0.279.
With `O=C(NC(=S)Nc1ccccc1N1CCOCC1)c1cccs1`, the z-score is 4.28 (active).
The same measure for `CC(=NC1CC1)c1c(-c2ccccc2)[nH]n(-c2nc3ccccc3s2)c1=O`: -0.25; for `CCn1c(-c2cccs2)nc2ccccc21`: -0.122.
On to `O=c1c2ccccc2nc(COc2ccccc2)n1/N=C/c1c[nH]c2ccccc12`, for which the z-score was found to be -0.533.
`Cc1cccc(NC(=S)NNC(=O)c2sccc2C)c1` gave a z-score of 2.13.
In the case of `CC(C)c1ccc2c(c1)C(=O)NC(C)(C)C2`, the z-score is -0.156.
Regarding `CCc1cc(C(=O)NNC(=S)Nc2cccc(C)c2)cs1`, the z-score is 7.17 (active).
Consider `O=C1c2cccc3c(N4CCCCC4)ccc(c23)C(=O)N1CCO`, for which the z-score was -0.897.
The molecule `COc1ccc(OC)c(N(CC(=O)NCc2cccnc2)S(C)(=O)=O)c1` had a z-score of 0.361.
`Cc1ccc(C)c(NC(=S)NNC(=O)c2sccc2C)c1` came in with a z-score of 1.53.
The same measure for `CCCn1nnc(NC(=O)COc2ccc(CC)cc2)n1`: -0.0151; for `Cc1nc(NC(=O)c2ccc(Cl)cc2)sc1-c1csc(Nc2cccc(F)c2)n1`: -0.184.
In turn, `Brc1ccc(NCc2cccc3ccccc23)nc1` gave a z-score of -0.475.
The figure for `CC(=O)c1ccc(OC(=O)N(c2ccccc2)c2ccccc2)cc1` is 2.99; for `N#Cc1c(-c2cccnc2)c2c([nH]c1=S)CCCC2` it is -0.285.
As to `Cc1cc(Cl)ccc1NC(=S)NCc1ccccc1Cl`, the z-score was 0.000558.
As to `Clc1ccc(-c2cc(CSc3cccc(Cl)c3)on2)cc1`, the z-score worked out at -0.234.
As for `CCCCC(=O)Nc1nc2ccc3nc(C)sc3c2s1`, the z-score was -0.125.
For `CN(C)c1ccc(C2NCC(CCl)O2)cc1` (stereo not given), the z-score is -0.159.
The same measure for `C=CCN(CC=C)S(=O)(=O)c1ccc(NC(=S)NC(=O)c2ccc(-c3ccccc3)cc2)cc1`: -0.107.
In turn, `CCc1cccc(CC)c1NC(=O)COC(=O)c1ccc2c(c1)S(=O)(=O)c1ccccc1C2=O` yielded a z-score of -0.326.
Molecule `COc1ccccc1Nc1nc(N)nc(CN2CCC(Cc3ccccc3)CC2)n1` yielded a z-score of 0.165.
The same measure for `COc1ccc(NC(=O)CC(c2ccc(F)cc2)c2ccc(OC)cc2)cc1` (stereo not given): -0.576.
As to `Cc1ccc(NC(=O)COc2ccccc2)c(NC(=O)c2ccccc2C)c1`, the z-score was 0.00484.
On to `O=C(COC(=O)c1cccnc1Nc1cccc(C(F)(F)F)c1)NC1CCS(=O)(=O)C1` (stereo not given), for which the z-score was determined as -0.275.
With `O=C(NCC1CCCO1)C(c1cccs1)N(C(=O)c1ccc(-c2ccccc2)[nH]1)C1CCCC1` (stereo not given), the z-score was -0.0712.
The same measure for `COc1ccc(-c2noc(CCC(=O)NCC3CCN(Cc4cccc(C)c4)CC3)n2)cc1`: 0.183; for `CCN(CC)CCn1c(=S)[nH]c2ccc(Cl)cc2c1=O`: 1.01.
In the case of `COc1cc2[nH]c(=S)n(CCN3CCOCC3)c(=O)c2cc1OC`, the z-score was -0.262.
Consider `Cc1noc(/C=C/N(C)C)c1S(=O)(=O)N1CCCC(C(=O)NCc2ccc(Cl)cc2)C1` (stereo not given), for which the z-score was -0.29.
Consider `COc1cc(C2N(c3ccc(F)cc3)C(=O)C3CCCN32)cc(OC)c1OC` (stereo not given), for which the z-score was 0.416.
In the case of `CCOC(=O)c1c(C)n(C)c2ccc(O)c(CN(CC)CC)c12`, the z-score was -2.05.
`Cc1c(Cl)cccc1NC(=S)NNc1ncc(C(F)(F)F)cc1Cl` showed a z-score of 0.506.
`O=C(Nc1ccc2nc3n(c(=O)c2c1)CCCC3)c1ccccc1[N+](=O)[O-]`: the z-score was -0.424.
The same measure for `CC(C)OC(=O)CSc1nnc(Cc2ccccc2)n1Cc1ccco1`: -0.4; for `O=C(CN1CCN(CC(=O)Nc2ccccn2)CC1)Nc1ccccn1`: -0.212; for `OCc1cn(-c2ccccc2)nc1-c1ccc(-c2nn(-c3ccccc3)cc2CO)cc1`: 0.428.
The figure for `CNc1ccc(Br)cc(C(=O)/C=C/c2ccc3c(c2)OCO3)c1=O` is 0.111; for `O=C(Nc1cc(C(F)(F)F)ccc1N1CCCC1)c1cccnc1` it is 0.0707; for `CC(C)CNC(=S)NC(=O)c1ccccc1Cl` it is 8.99 (active).
The same measure for `COC(=O)Cc1csc(Nc2ccccc2Cl)n1`: 0.0565; for `O=S(=O)(Cc1cc(Cl)nc(-c2ccccc2)n1)c1ccccc1`: -0.303.
